Measurements: PubChem BioAssay (NCI)
Values joined by “and” are separate entries in the source; they are usually repeats but may differ in a detail not shown here. Equal values may be shown once. About 79,000 compounds went through this panel and 15% of them were active in at least one assay; those are over-represented in the sample as a whole. Cut-off read from the data, not from the text of the source: active = growth inhibition above about 70%; inactive = the rest.

Experiments:
[1] = NCI Yeast Anticancer Drug Screen. Data for the rad50 strain (AID 155);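 note: 0% = growth of vehicle-only cultures of the same strain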; conditions: S. cerevisiae rad50 strain growth inhibition; at 50.0 µM; stronger effect = higher value
In short: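 Readout: growth inhibition relative to vehicle-treated cultures. Compound exposure was carried out in a genetically defined yeast strain deficient in DNA damage repair.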

[2] = NCI Yeast Anticancer Drug Screen. Data for the mec2-1 strain (AID 157); conditions: S. cerevisiae mec2-1 strain, at 50.0 µM, stronger effect = higher value
In short: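 Cells of the genetically defined mec2-1 yeast strain are incubated with test compound. Inhibition of growth is calculated against vehicle-treated controls.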

[3] = NCI Yeast Anticancer Drug Screen. Data for the sgs1 mgt1 strain (AID 161);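 note: 0% = growth of cultures given vehicle only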; conditions: S. cerevisiae sgs1 mgt1 strain, at 50.0 µM, stronger effect = higher value
In short: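 Test agents were incubated with a DNA-repair-mutant yeast strain. Growth was then read and compared against vehicle-treated controls.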

[4] = NCI Yeast Anticancer Drug Screen. Data for the cln2 rad14 strain (AID 165);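 note: 0% = growth equal to vehicle treated cultures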; conditions: S. cerevisiae cln2 rad14 strain, at 50.0 µM, stronger effect = higher value
In short: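 The screen exposed genetically defined yeast (cln2 rad14) to test compounds and scored growth inhibition relative to vehicle-treated controls.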

[5] = NCI Yeast Anticancer Drug Screen. Data for the bub3 strain (AID 167); conditions: S. cerevisiae bub3 mutant strain, at 50.0 µM, stronger effect = higher value
In short: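 Readout: yeast growth inhibition, expressed relative to vehicle-only wells. The test organism is a mutant strain from a panel with lesions in DNA repair or checkpoint genes.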

[6] = NCI Yeast Anticancer Drug Screen. Data for the mlh1 rad18 strain (AID 175); conditions: S. cerevisiae mlh1 rad18 strain growth inhibition; at 50.0 µM; stronger effect = higher value
In short: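 Compound-treated yeast growth, normalised to vehicle controls. Strain bears defined DNA repair mutations.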

Measured: growth inhibition

O=C(O)C1CCCC2C(O)CCC(=O)C12 (stereo unspecified)
inactive: [1] -23.5% and -14.2% | [2] -16.3% and -6.8% | [3] -12.7% and -5.6% | [4] -5.45% and 4.25% | [5] -12.9% and -5.9% | [6] -29.4% and -32%

COC1OC(COC(C)=O)C(OC(C)=O)C(OC(C)=O)C1NC(=O)N(CCCl)N=O (stereo unspecified)
inactive: [1] -0.5% and -15.6% | [2] -7.1% and -8.6% | [3] -1.2% and -13.6% | [4] 9.65% and 20.3% | [5] 7.95% and 16.2% | [6] -10.5% and -14%

CC(C)CC(CC(C)C)=NNc1ccc([N+](=O)[O-])cc1[N+](=O)[O-]
inactive: [1] -12.9% and -0.9% | [2] 6.5% and -18.6% | [3] -10% and -6.9% | [4] -33.3% and 19.9% | [5] 12.3% and -10.9% | [6] -13.9% and 19.4%

CC(C)c1ccc2c(c1)CC[C@H]1[C@](C)(C#N)CCC[C@]21C
inactive: [1] 1.1% and 0.25% | [2] -20.8% and -11.4% | [3] 0.6% and -17.2% | [4] -28.4% and -20.4% | [5] 1.25% and 13.2% | [6] 9.85% and 34.7%

c1ccc(CSSCc2ccccc2)cc1
inactive: [1] 9.45% and -1.4% | [2] -0.35% and -3.15% | [3] 3% and 1.85% | [4] -5.5% and -8.2% | [5] 4.9% and -9.9% | [6] 15.3% and -14.1%

CC(=O)OCC(OC(C)=O)C(OC(C)=O)C(OC(C)=O)C(C=NN(C(C)=O)S(=O)(=O)c1ccc(/C=C2\NC(=O)NC2=O)cc1)OC(C)=O (stereo unspecified)
inactive: [1] 2.7% and 15.3% | [2] 13.4% and 0.65% | [3] 26.6% and 11.7% | [4] 24.1% and 30.6% | [5] -5.25% and 7.15% | [6] 25.8% and 18.2%

Cc1cc(C(=O)O)c(CN2C(=O)c3ccccc3C2=O)c(=O)n1C
inactive: [1] -11.3% and -1.15% | [2] 20.4% and -14.3% | [3] 2.45% and -7.1% | [4] -6.3% and 6.85% | [5] 12.1% and -19.1% | [6] -18.9% and 9.45%

O=C(O)CC(c1ccccc1)c1ccccc1
inactive: [1] -47.2% and 9.6% | [2] -39% and -5.4% | [3] -2.95% and 2.15% | [4] 3.35% and -3.55% | [5] -30.6% and -21.7% | [6] -28.1% and -0.95%

CN(C)C(c1ccccc1)C1COC2Cc3ccccc3C1O2 (stereo unspecified)
inactive: [1] -8.1% and -3.3% | [2] -4.55% and -11.4% | [3] 10.3% and -2.85% | [4] 2.05% and 6.35% | [5] -27.2% and -19.2% | [6] -6.6% and -23.6%

CN(C)CC(O)c1cc2ccccc2c2ccccc12 (stereo unspecified)
inactive: [1] 3.3% and -1.9% | [2] 22.6% and -10.7% | [3] 3.4% and -2.3% | [4] -8.8% and -32.2% | [5] 18.4% and -5.5% | [6] 8.65% and -14.2%

Nc1ccc(CCc2ccc(N)cc2)cc1
inactive: [1] 2.95% and -24.4% | [2] -6.85% and -19.4% | [3] -34.4% and -18.4% | [4] -48.5% and -20.8% | [5] 7.35% and -18.9% | [6] 12.2% and -8.65%

CCCCc1ccc(OC2OC(COC(C)=O)C(OC(C)=O)C(OC(C)=O)C2OC(C)=O)cc1 (stereo unspecified)
inactive: [1] -29.1% and -28.1% | [2] -14.3% and 6.7% | [3] -42.8% and -12.9% | [4] -4.35% and 17.6% | [5] -32.5% and -4.9% | [6] -35.5% and -0.5%

O=C1OC(c2ccccc2)=N/C1=C\c1ccccc1O
inactive: [1] -4.65% and -9.75% | [2] -13.2% and -16.3% | [3] -0.2% and -1.3% | [4] 2.6% and 7.3% | [5] -1.7% and -13.6% | [6] -21.1% and -0.55%

CC1CC(C)(C)C2=NCCN21 (stereo unspecified)
inactive: [1] 2.25% and -8.15% | [2] -23.6% and -28.6% | [3] -4.8% and 8.8% | [4] -3.2% and 18.6% | [5] -7.3% and 14.2% | [6] -0.7% and -3.25%

O=C1OCC/C1=C\c1ccco1
inactive: [1] 9.55% and -9.2% | [2] 2.2% and 3.9% | [3] 6.15% and 9.15% | [4] -19.1% and 10.9% | [5] -6.75% and 17.9% | [6] 10.3% and -6.35%

COC(=O)NC1C(=O)OC(C2OC2(C)C)C1(C)C (stereo unspecified)
inactive: [1] -4% and -2.5% | [2] -22.9% and -12.8% | [3] -5.3% and -32.8% | [4] 4.35% and -7.9% | [5] -17.1% and -31.4% | [6] -6.15% and -27.4%
